Test results from PubChem BioAssay AID624417 (National Center for Advancing Translational Sciences (NCATS), 2012).
The campaign covered roughly 410,000 compounds. About 6,400 (1.6%) were called active. Entries that show only a call come without a potency. About 20% were inconclusive and are not listed. This is one part of a sample in which actives are shown more often than they occur. Calls come from the whole dose curve; as a rule, active = well fitted inhibition curve with a large enough effect; inconclusive = small, poorly fitted or top-dose-only effect; inactive = no such curve, though single readings can be large or run the other way.

target: Glucagon-like peptide 1 receptor (Homo sapiens) (UniProt P43220); assay: qHTS of GLP-1 Receptor Inverse Agonists (Inhibition Mode); details: HEK293 GLP-1R CRE-luciferase, luminescence, 24 h, GLP-1R form is constitutively active; series mostly up to 38.3 µM; note: nearly all actives have a fitted effect of over 55% in size
In short: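 Inverse agonism was detected as reduced cAMP-driven luciferase luminescence after 24 h compound treatment. The cells were HEK293 clones expressing constitutively active human GLP-1R with the reporter. Reporter-only and GPR119 cell lines served as counterscreen controls.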
Potency is the fitted concentration of half-maximal effect.

Sequence of Glucagon-like peptide 1 receptor (Homo sapiens) (P43220 whole entry, looked up): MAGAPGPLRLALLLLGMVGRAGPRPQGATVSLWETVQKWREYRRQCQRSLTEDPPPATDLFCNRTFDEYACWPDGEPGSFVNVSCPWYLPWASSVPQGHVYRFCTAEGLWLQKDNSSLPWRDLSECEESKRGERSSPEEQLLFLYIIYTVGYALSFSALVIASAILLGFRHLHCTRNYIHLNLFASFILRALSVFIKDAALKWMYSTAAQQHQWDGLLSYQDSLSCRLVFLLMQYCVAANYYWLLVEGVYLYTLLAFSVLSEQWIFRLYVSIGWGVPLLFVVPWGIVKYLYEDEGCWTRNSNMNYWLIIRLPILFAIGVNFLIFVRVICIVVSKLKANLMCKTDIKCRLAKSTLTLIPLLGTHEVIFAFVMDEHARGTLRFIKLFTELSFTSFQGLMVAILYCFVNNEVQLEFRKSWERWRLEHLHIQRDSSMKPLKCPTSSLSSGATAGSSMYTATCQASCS

SMILES | Potency
CCc1ccc(C(=O)NNC(=O)C2CCN(c3ncnc4sc(C)c(C)c34)CC2)cc1 | 10 µM (active)
CCNC(=O)C1(C)CCN(Cc2ccc(C(=O)OCC)o2)C1 (configuration not stated) | inactive
CCN1C(=O)[C@@H]2[C@@H]3CN(S(=O)(=O)c4ccccc4C)[C@@H](c4ccc(Cl)cc4)[C@@H]3C(=O)C[C@@H]2C1=O | inactive
CCN(CC)C(=O)CN(c1cccc(OC)c1)S(=O)(=O)c1ccc(C)cc1 | inactive
O=C(CN1CCCCCC1)Nc1ccc(Cl)cc1F | inactive
N#CCCC(C#N)(c1cccnc1)N1CCOCC1 (configuration not stated) | inactive
COc1cccc(NC(=O)N(Cc2cn(C)c3ccccc23)C2CCCCCC2)c1 | 10 µM (active)
Cc1cc(N)n(-c2ccc(S(=O)(=O)N3CCCC3)cc2[N+](=O)[O-])n1 | inactive
COc1ccc(CNS(=O)(=O)c2ccc(-c3cnc(C4CC4)o3)cc2)cc1 | inactive
N#Cc1cccc(NC(=O)c2cc(C3CCCCN3C(=O)CCc3ccccc3)on2)c1 (configuration not stated) | inactive
CCCCc1ccc(S(=O)(=O)NC(=O)C2(C)CCN2C(=O)c2ccccc2)cc1 (configuration not stated) | inactive
CCOC(=O)[C@]12CCC=C1N(Cc1ccccc1)C(=O)[C@H](CC(=O)N1CCCC1)C2 | inactive
CCC1CCCCN1CCCNC(=O)C1CCC(Cn2c(=O)[nH]c3ccccc3c2=O)CC1 (configuration not stated) | inactive
CCN(CC)CCNC(=O)c1ccc(NC(=O)c2cc(-c3ccncc3)nc3ccccc23)cc1 | 12.6 µM (active)
Cc1nc2ccc(NC(=O)C3CCCCC3)cc2s1 | inactive
CC(C)C1Cc2[nH][nH]c(=O)c2C(c2ccc(Cl)cc2)O1 (configuration not stated) | inactive
Cn1nc(N)c2ncc(C(Cl)(Cl)Cl)nc21 | inactive
O=C(Nc1cc(F)ccc1F)c1ccc2c(=O)n3c(nc2c1)CCC3 | inactive
C[C@H]1CN([C@@H](C)CO)C(=O)CCCn2cc(nn2)CO[C@@H]1CN(C)C(=O)Nc1ccccc1 | inactive
O=C1NC[C@H](CCCCN2C[C@H](Cc3ccc(O)cc3)N(CCc3ccccc3)C(=O)C2=O)N(CCc2ccccc2)C1=O | inactive
Oc1c(CN2CCN(c3ccc(F)cc3)CC2)cc(Cl)c2cccnc12 | 2.51 µM (active)

SMILES | Potency
O=S1(=O)CC(N2CCN(c3ccccn3)CC2)CN1Cc1ccc(F)cc1 (configuration not stated) | inactive
O=c1[nH]n(-c2ccc([N+](=O)[O-])cc2)c(=O)c2ccccc12 | 5.01 µM (active)
Cc1ccc(C)c(NS(=O)(=O)c2ccc(OCC(=O)NCc3cccnc3)cc2)c1 | inactive
O=C1NC[C@@H](CCCCN2CCN(CCc3ccc(O)cc3)C(=O)C2=O)N(CC2CCCCC2)C1=O | inactive
CCOC(=O)C1(S(=O)(=O)c2ccc(Cl)cc2)CCN(Cc2ccccc2)CC1 | inactive
CC(C)CC1C(=O)N(Cc2cn(CC3CCCCC3)nn2)CCS(=O)(=O)N1Cc1ccc(-c2ccc(Cl)cc2)cc1 (configuration not stated) | inactive
CCCCNC(=O)C[C@@H]1C[C@@]2(C(=O)OCC)CCC=C2N(Cc2ccco2)C1=O | inactive
CC(C)NC(=O)C1(C)CCCCN1Cc1cccc(C(F)(F)F)c1 (configuration not stated) | inactive
COc1ccc(Cl)cc1NC(=O)CN(C)C(=O)c1ccc2n[nH]nc2c1 | inactive
CN1CCN(C2Cc3ccc(Cl)cc3Sc3ccc(F)cc32)CC1 (configuration not stated) | 8.91 µM (active)
O=C(O)C1=C(C(=O)O)C2CCC1C2 | inactive
COc1ccc(CN2C(=O)C(CC(=O)NCCCCc3ccccc3)CC(C(=O)N3CCOCC3)=C2C)cc1 (configuration not stated) | inactive
CC1(C(=O)Nc2cccnc2)Cc2c(-c3ccccc3)ccnc2O1 (configuration not stated) | inactive
CSc1ccc(CCNC(=O)C2CCN(c3nnc(-n4cccc4)s3)CC2)cc1 | inactive
Cc1ccc(S(=O)(=O)N(CCc2ccccc2)c2ccc3c(c2)C2CC3CCN2C(=O)OCc2ccccc2)cc1 (configuration not stated) | inactive
CCCCc1ccc(S(=O)(=O)NC(=O)C2(C)CCN2C(=O)c2c(C)noc2C)cc1 (configuration not stated) | inactive
COc1ccc(C(C)(C)C)cc1NC(=O)CN(C)C1=NS(=O)(=O)c2ccccc21 | inactive
NC(=O)c1ccc(NC(=O)COC(=O)C(Cc2ccccc2)NC(=O)c2ccccc2)cc1 (configuration not stated) | inactive
CCC(Oc1ccccc1)C(=O)OCC(=O)Nc1c(C)nn(-c2ccccc2)c1C (configuration not stated) | inactive
Cc1nc(NC(=O)C23CCC(C)(C(=O)O2)C3(C)C)sc1C (configuration not stated) | inactive
COc1ccc(C(=O)NCC2CCCO2)cc1S(=O)(=O)NCc1ccc(Cl)cc1 (configuration not stated) | inactive

SMILES | Potency
Cc1cn([C@H]2C[C@H](O)[C@@H](/C=C/C(=O)NCCCc3ccccc3)O2)c(=O)[nH]c1=O | inactive
CC(=O)Nc1ccc(OCC(O)CN2CCN(c3ccccc3Cl)CC2)cc1 (configuration not stated) | inactive
CCOc1ccc(CN2CCCN(C)CC2)cc1 | inactive
Oc1ccc(Br)cc1/C=N/Nc1ccccn1 | 2.82 µM (active)
COc1ccccc1C(=O)Nc1ccc(C)c(S(=O)(=O)N2CCCCC2)c1 | 14.1 µM (active)
O=C(NNc1cc(Cl)cc(Cl)c1)c1c(F)cccc1Cl | 10 µM (active)
Oc1ccc(-c2nnc(Nc3ccccc3)c3ccccc23)cc1 | inactive
N#CCSc1nc2c(c(=O)n1Cc1ccccc1)C1(CCCC1)Cc1ccccc1-2 | 3.98 µM (active)
Cc1ccc(S(=O)(=O)N(Cc2nc(-c3ccc(Cl)cc3)no2)C2CCCCC2)cc1 | 10 µM (active)
Cc1ccccc1C(OCC(O)CN1CCCCC1CCO)c1ccccc1 (configuration not stated) | 10 µM (active)
CCNC(=O)C1(C)CCN(C(=O)c2ccccc2)C1 (configuration not stated) | inactive
COc1c(Cl)cc(C(=O)Nc2ccc(Cl)cn2)cc1Cl | inactive
c1ccc(-c2ccc(OCCN3CCOCC3)cc2)cc1 | inactive
NS(=O)(=O)c1ccc(CCNc2nc(C(F)(F)F)nc3ccccc23)cc1 | inactive
O=C1c2ccccc2C(=O)c2c1cccc2N1CCN(CCO)CC1 | inactive
COc1ccc2c(c1)C=CC1(O2)N(CCO)c2ccccc2C1(C)C (configuration not stated) | 2.51 µM (active)
Cc1cccc(CN2CCN(C3CN(Cc4cn(Cc5cc(C)cc(C)c5)nn4)S(=O)(=O)C3)CC2)c1 (configuration not stated) | inactive
COc1ccc2[nH]c(=O)c(CN(Cc3cccnc3)S(=O)(=O)c3ccccc3F)cc2c1 | 5.01 µM (active)
C/C(COc1ccccc1)=N\NC(=O)c1nnn(-c2nonc2N)c1-c1ccc(C)cc1 | inactive
COc1ccc(NC(=O)CCNC(=O)Cn2cnc3sc4c(c3c2=O)CCCC4)cc1OC | inactive
